According to PubChem BioAssay AID504652 (National Center for Advancing Translational Sciences (NCATS), 2011):
Screen size: about 360,000 compounds; about 11,000 (3.1%) were called active. This excerpt belongs to a sample that is enriched for actives. A number with no mark means an inactive call. Cut-off read from the data, not from the text of the source: active = activity change below about -30%; inactive = the rest.

molecular target: D(1A) dopamine receptor (Homo sapiens) (UniProt P21728); test: Antagonist of Human D 1 Dopamine Receptor: qHTS; conditions: HEK293 TREx D1 cells, calcium flux, dopamine EC80; at 10 µM; hits give low values
Sequence (P21728 whole entry, looked up): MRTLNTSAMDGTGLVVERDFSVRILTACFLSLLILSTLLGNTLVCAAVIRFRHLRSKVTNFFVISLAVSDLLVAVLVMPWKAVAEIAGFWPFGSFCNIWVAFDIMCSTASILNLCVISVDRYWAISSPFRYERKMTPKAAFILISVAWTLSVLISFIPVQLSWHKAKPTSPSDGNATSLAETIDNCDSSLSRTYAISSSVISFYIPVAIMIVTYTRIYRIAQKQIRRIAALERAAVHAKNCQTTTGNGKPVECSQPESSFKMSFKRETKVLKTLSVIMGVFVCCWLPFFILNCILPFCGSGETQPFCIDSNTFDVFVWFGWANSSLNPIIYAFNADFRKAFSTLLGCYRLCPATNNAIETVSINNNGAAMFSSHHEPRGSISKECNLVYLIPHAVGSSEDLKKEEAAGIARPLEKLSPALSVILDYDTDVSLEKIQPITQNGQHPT
Excerpt: Dopamine receptors (DARs) are involved in the etiology and/or therapy of a number of neuropsychiatric and endocrine disorders. For instance, all receptor-based antiparkinsonian drugs work via stimulating the […] DAR subtype whereas all FDA-approved antipsychotic agents are antagonists of this receptor. […] There are three different types of allosteric modulators that we are seeking, two of which will stimulate or augment receptor signaling, allosteric agonists and potentiators, while the third, allosteric antagonists, will attenuate receptor signaling. The present primary screening assay measures compound antagonism after an EC80 addition of dopamine by tracking calcium flux in a […], inducible Hek293 Trex D1 cell line. NIH Chemical Genomics Center [NCGC] NIH Molecular Libraries Probe Centers Network [MLPCN] MLPCN Grant: NS064831-01 Assay Submitter (PI): David Sibley
Freshly passaged cells are plated in 1536 well black, clear bottom plates at a density of 4000 cells/well in 3 ul of complete media containing 1x tetracycline inducer. After an overnight incubation at 30 C in 5% CO2, cells are loaded with 2 ul of the no wash Calcium Assay Kit (ABD Bioquest) and incubated at room temperature for 30 to 90 minutes. Agonist read: A 10 cycle (1 second/cycle) baseline measurement is taken and then the FDSS online 1536 pintool delivers 23 nl of compound library (as well as dopamine controls) to the plate. The plate is measured for kinetically at 1 cycle/sec for 180 seconds. Following the 180 second read, 1 ul of an EC80 (negative modulation assay) is delivered by an onboard pipette head. Measurements are taken kinetically for an additional 180 seconds.
% is set by controls: 0 for no effect and ±100 for the full control effect.

Structure (SMILES)	activity change, negative = inhibition
CC1CCN(S(=O)(=O)c2ccc3c(c2)N(CC(=O)NCCc2ccccc2)C(=O)CO3)CC1	1.55%
Cc1ccc(NC(=O)CCCNC(=O)c2ccc(Cl)cc2)cc1S(=O)(=O)N1CCCCC1	35.4%
COc1cc(C(=O)Nc2ccc(OCc3cc(=O)n4cc(C)sc4n3)cc2)cc(OC)c1OC	-16.6%
CCOc1ccc(CNC(=O)c2ccc3c(c2)nnn3C2CCCC2)cc1	-28.9%
Cc1c(N=Nc2ccc(N(C)C)cc2)c(=O)n(-c2ccccc2)n1C	-0.41%
COc1ccc(NC(=O)c2sc3nc(-c4cc5cccc(OC)c5oc4=O)[nH]c(=O)c3c2C)cc1	7.97%
COc1ccc(NC(=O)N2CCCn3nc(C)cc32)cc1OC	-22.3%
[O-][n+]1onc2c1CCc1[nH]c(-c3ccccc3)nc1-2	-44.1% (active)
COC(=O)c1ccc(NC(=O)C(C)N2C(=O)c3ccccc3C2=O)cc1 (stereo not given)	-2.2%
O=C(O)[C@@H]1CCCN1c1ncnc2sc3c(c12)CCC3	-59.2% (active)
Brc1cc(/C=N/n2cnnc2)oc1Br	-2.4%
CCOC(=O)c1c(NC(=O)C(C)Sc2c[nH]c3ccccc23)sc2c1CCC2 (stereo not given)	4.04%
CCC(C(=O)N1CCN(S(=O)(=O)c2sc(C(=O)O)c(C)c2C(=O)O)CC1)c1ccccc1 (stereo not given)	-4.86%
CN(C)S(=O)(=O)c1cccc(NC(=O)Cc2ccsc2)c1	-5.36%
COc1cccc(NS(=O)(=O)c2ccc(-c3coc(C)n3)cc2)c1	-22%
COC(=O)c1ccc(NC(=O)c2cccc3c2C(=O)N(C2CCCCC2)C3)cc1	-12%
CCc1ccc(NC(=O)c2cc(S(=O)(=O)NC3CCCCCC3)ccc2F)cc1	1.8%
CCOC(=O)c1nnn2c1nc(N1CCN(c3ccccc3)CC1)c1ccccc12	-35.4% (active)
O=C(CCN1C(=O)c2ccccc2C1=O)NNC(=O)c1ccc(Cl)cc1Cl	-4.44%
CCOC(=O)CNC(=O)c1cc2c(=O)n3cccc(C)c3nc2s1	0.697%
CCCn1c2ccccc2c2cnn(CC(=O)N(C)c3ccccc3CC)c(=O)c21	-1.54%
Cc1[nH]n(C)c(=O)c1N=Nc1ccc(S(C)(=O)=O)cc1	-33.8% (active)
C[C@H](NC(=O)C1CC(=O)N(c2ccc3c(c2)OCCO3)C1)C(=O)N1CCC(C(=O)O)CC1 (stereo not given in full)	9.3%

Structure (SMILES)	activity change, negative = inhibition
Cc1ccc(C(=O)N2CCc3cc(CNC(=O)c4ccc(Br)cc4)ccc32)cc1	3.02%
CCN(C(=O)CSc1nnc(-c2ccncc2)o1)c1ccccc1	-3.41%
CCOc1ccc(OCC)c(NS(=O)(=O)c2ccc3[nH]c(=O)ccc3c2)c1	-7.27%
COC(=O)CSc1nnc(NC(=O)CCc2ccccc2)s1	5.96%
CCc1ccc(NC(=O)Cn2c(=O)n(CCC(=O)NCc3ccc4c(c3)OCO4)c(=O)c3ccccc32)cc1	6.37%
CCOC(=O)N1CCc2c(sc3c2C(=O)NC(c2ccccc2F)N3)C1 (stereo not given)	4.82%
Cc1ccc(-n2c(C)cc(/C=N/Nc3ccc([N+](=O)[O-])cn3)c2C)c(C)c1	-44.1% (active)
NS(=O)(=O)c1ccc(NS(=O)(=O)/C=C/c2ccccc2)cc1	4.29%
O=C1CCCN1C(=O)COc1ccc([N+](=O)[O-])cc1	-83.3% (active)
O=C(NCCc1ccc(Cl)cc1)c1cccc(N2CCCC2=O)c1	-8.26%
COC(=O)c1cnc(N2CCN(c3ccccc3OC)CC2)c2ccccc12	-2.99%
O=C(O)c1ccc(Nc2nc(-c3ccccc3)c3cc(Br)ccc3n2)cc1	-12.9%
CCC(CC)c1nn2cc(-c3ccccc3)nc2s1	14.7%
Cc1ccccc1Nc1nc(N)nc(COC(=O)CCC(=O)c2ccc(F)cc2)n1	-23.2%
CCn1c(=O)cc(OCC(=O)Nc2cc(Cl)c(OC)cc2OC)c2ccccc21	1.43%
Cc1cc(-c2ccccc2)n2nc(-c3ccccc3)cc2n1	5.34%
CNC(=O)c1sc(Nc2ccc(OCc3ccccc3)cc2)nc1C	-6.26%
O=C(Nc1ccc(OC(F)(F)F)cc1)C1CCCN(S(=O)(=O)c2ccc(Br)s2)C1 (stereo not given)	-19.1%
O=C(NCCc1csc(-c2ccc(C(F)(F)F)cc2)n1)C(=O)Nc1ccc(F)c(Cl)c1	-0.398%
COc1cccc(-c2cccc(NC(=O)C3CCN(C4CCC4)CC3)c2)c1	30.7%
O=S(=O)(NC1CCCCC1)c1ccc(F)c2ccccc12	-32.8% (active)
Cc1nc(SC(C)C)[nH]c(=O)c1Cc1ccccc1	-31.2% (active)
CCOc1c(OC)cccc1C(=O)NCC1(c2ccccc2)CCCC1	19%

Structure (SMILES)	activity change, negative = inhibition
NC(=O)c1ccc(Nc2ccc3c(c2)CCC3)c([N+](=O)[O-])c1	-48.2% (active)
CCOC(=O)C1=C(CN2CCc3ccccc32)NC(=O)NC1c1ccc(Cl)cc1 (stereo not given)	19.3%
CCOC(=O)N1CCN(c2c(NCCN3CCN(c4ccccc4F)CC3)c(=O)c2=O)CC1	-21.9%
Cc1ccccc1C(=O)NCc1nc(-c2ccc(Cl)cc2)no1	-7.49%
CCc1ccc(-n2nnc(-c3nc(-c4ccccc4)no3)c2C)cc1	-9.23%
CCc1ccccc1NC(=O)Cn1c(=O)n(CC2CCC(C(=O)NCCc3ccccc3)CC2)c(=O)c2ccccc21 (stereo not given)	9.85%
C1=C(CCNc2ncnc3c2cnn3-c2ccccc2)CCCC1	-10.6%
Cc1cccc(OCC(=O)Nc2ccccc2F)c1	-0.963%
Nc1nc(COC(=O)CCC(=O)c2ccc(Cl)cc2)nc(Nc2ccccc2)n1	-34.3% (active)
O=C(c1ccc(Oc2ccc(Cl)cc2)c([N+](=O)[O-])c1)N1CCCC1	-38.6% (active)
COc1ccc(C2N=C(N)N=C(N)N2c2ccccc2)cc1OC (stereo not given)	-44.6% (active)
O=C1N(Cc2ccccc2)c2ccc(Cl)cc2C1(O)c1c[nH]c2ccccc12 (stereo not given)	-8.31%
CCC(=O)N1CCN(c2ccccc2NC(=O)COc2cccc(C)c2C)CC1	3.4%
COc1ccc(S(=O)(=O)N2CCN(c3ccc(F)cc3)CC2)cc1-c1noc(C)n1	-9.63%
CSc1ncccc1C(=O)Nc1ccc(C)cn1	25.9%
CCOc1ccc(NC(=O)c2c(NC(=O)Cc3ccccc3)sc3c2CCCCC3)cc1	0.456%
COc1ccc(S(=O)(=O)N2CCC(C(=O)OCC(=O)c3ccccc3)CC2)cc1[N+](=O)[O-]	-3.94%
Nc1nc(CC(=O)CSc2ccc(Cl)cc2)nc(Nc2ccc(F)cc2)n1	-8.8%
CCOC(=O)c1ccc2c(c1)N(Cc1cccc(OC)c1)C(=O)c1ccccc1S2(=O)=O	4.54%
CC(=O)c1ccc(NC(=O)c2nc3nc(C)cc(C(F)F)n3n2)cc1	6.33%
Cn1c(C(=O)Nc2cccc(C(F)(F)F)c2)cc2c(=O)n3ccccc3nc21	-9.44%
COc1ccc(OCC(=O)Nc2cccc(C(=O)OCc3cc(=O)n4nc(C)sc4n3)c2)cc1	-3.25%
Cc1nc(N2CCOCC2)sc1C(=O)NN	7.42%

Structure (SMILES)	activity change, negative = inhibition
Cc1c(CN2CCC(CO)(CCOc3ccccc3)CC2)[nH]c2ccc(Cl)cc12	-2.77%
O=C(O)C(c1ccccc1)C1(O)CCCCC1 (stereo not given)	-1.48%
CC(=O)N1CCN(c2ccc(NCc3ccc(C(C)C)cc3)cc2)CC1	-50.6% (active)
CCOc1ccc2oc(=O)cc(CN3CCN(C(=O)c4ccc(F)cc4)CC3)c2c1	-25%
O=C(CSc1nnc(C2CC2)n1Cc1ccccc1)Nc1cccnc1Cl	8.52%
Cc1ccc(-c2nc(Cn3c(=O)cc(-c4ccccc4)c4c(C)nn(C)c43)c(C)o2)cc1	12%
CCCCN(CC)CCCNC(=O)c1nn(C)c2c1CSc1ccccc1-2	13%
O=C(CCc1cn(Cc2ccc(F)cc2)c2ccccc12)NC1CCCCC1	-2.06%
COCCNC(=O)c1cc(-c2cccc(Cl)c2)on1	-5.13%
CCC1SC2=NCCN2C1(O)c1ccc(Cl)cc1 (stereo not given)	-31.5% (active)
CCOC(=O)N1CCN(C(=O)c2ccc(S(=O)(=O)Nc3cccc(C(F)(F)F)c3)cc2)CC1	-41.7% (active)
Cc1ccc(Cl)c(OCC(=O)N(C)CC(=O)Nc2ccc(N3CCOCC3)cc2)c1	-14.5%
COc1ccc(CS(=O)/C(Cl)=C(/Cl)C(=O)Nc2ccc(OC)nc2)cc1 (stereo not given)	-16.1%
Cc1cccc(-n2nc3c(c2NC(=O)c2cc4ccccc4o2)CS(=O)(=O)C3)c1	-49.1% (active)
Cc1nnc(NC(=O)CSc2nc3c([nH]c4ccccc43)c(=O)n2-c2cccc(Cl)c2)s1	-3.1%
COc1ccc(NC(=O)/C(Cl)=C(/Cl)S(=O)Cc2ccc(C)cc2)cn1 (stereo not given)	-37.4% (active)
CCSc1ncc(Cl)c(C(=O)Nc2c(C(=O)c3ccccc3)oc3ccccc23)n1	-6.04%
Nc1nnn(CC(=O)N/N=C/c2ccc(O)cc2)n1	-2.2%
O=C(/C=C/c1ccc([N+](=O)[O-])cc1)NCCSCc1ccco1	-97.8% (active)
O=CN1CCN(C(=O)c2ccc3c(c2)OCO3)CC1	11.7%
CCC(Cc1ccccc1)NS(=O)(=O)c1ccc2c(c1)NC(=O)CS2 (stereo not given)	-0.0752%
